Results on 14 compounds are retold here after PubChem BioAssay (NCI).

This test in a line: NCI Yeast Anticancer Drug Screen. Data for the sgs1 mgt1 strain (AID 161).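 Note: 0% = growth of cultures given vehicle only.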 Particulars: S. cerevisiae sgs1 mgt1 strain, hits give high values. Here is the method: Growth inhibition of yeast strains with defined genetic alterations is measured as a screen for potential anti-cancer activity. Selected strains with alterations in DNA damage repair or cell cycle control were exposed to compounds and growth inhibition was measured relative to vehicle treated controls. The strain used in this assay is sgs1 mgt1

The mark [1] stands for this setting: at 5.0 µM (retest, dose inferred, filed as 0.5).
Where [2] appears, read: at 50.0 µM (retest, dose inferred, filed as 5.0).

The panel holds about 79,000 compounds, 15% with a hit somewhere; the sample as a whole holds those more often. Unmarked numbers belong to inactive results. Activity calls are given as the source filed them. Cut-off read from the data, not from the text of the source: active = growth inhibition above about 70%; inactive = the rest.

Consider `COc1ccc(C2c3cc4c(cc3OC(C)(O)C2C)OCO4)c(OC)c1` (configuration not stated), for which the growth inhibition was 4% under setting [1], 70% (active) under setting [2] and 84.5% (active) (at 50.0 µM).
As to `COc1ccc(/C=C2\SC(=S)N(/C=C/c3nc4ccccc4[nH]c3=O)C2=O)cc1OC`, the growth inhibition is, setting by setting: under setting [1], -7%; under setting [2], 57%; (at 50.0 µM) 87% (active).
For `CCCCCCCC1(N=[N+]=[N-])C(=O)c2ccccc2N(C)C1=O` (configuration not stated), the growth inhibition by setting is: under setting [1], -7%; under setting [2], 71% (active); (at 50.0 µM) 79.5% (active).
On the same counts, the results for `CC(=O)Oc1cc(-c2cc(OC(C)=O)c(OC(C)=O)c3ccccc23)c2ccccc2c1OC(C)=O` are 24%, 85% (active) and 87% (active).
For the compound `CC(C)(CN1CCCCC1)C(=O)CC(SCCS(=O)(=O)O)c1ccc(Br)cc1` (configuration not stated), the growth inhibition is, setting by setting: under setting [1], 5%; under setting [2], 4%; (at 50.0 µM) 68.5%.
Taken in the same sequence, the figures for `S=C(S)NN1CCOCC1` were 92% (active), 91% (active) and 77.2% (active).
With `COc1ccc(Br)c(C(=O)Sc2nnnn2-c2cccc(Cl)c2)c1`, the growth inhibition reads like this: under setting [1], -19%; under setting [2], 89% (active); (at 50.0 µM) 87.8% (active).
On the same counts, the results for `O=[N+]([O-])c1cc(CCl)ccc1CCl` are 4%, 98% (active) and 98.5% (active).
With `S=C(Nc1ccc(Cl)cc1)SC1CCCCC1`, the growth inhibition under setting [1] was 18%, the growth inhibition under setting [2] was 79% (active) and the growth inhibition (at 50.0 µM) was 86.5% (active).
As for `Cc1nn(-c2cc(Cl)ccc2[N+](=O)[O-])c(C)c1Cl`, the growth inhibition under setting [1] is -15%, the growth inhibition under setting [2] was -10% and the growth inhibition (at 50.0 µM) is 43.6%.
On to `C[Si](C)(C)CNC(=O)OCc1ccccc1`, for which the growth inhibition under setting [1] was -8%, the growth inhibition under setting [2] was -13% and the growth inhibition (at 50.0 µM) was 4.25%.
`Cc1c(C(=O)C(=O)c2ccccc2)c(C)c(C(=O)C(=O)c2ccccc2)c(C)c1C(=O)C(=O)c1ccccc1`: the growth inhibition reads like this: under setting [1], -5%; under setting [2], 86% (active); (at 50.0 µM) 75.7% (active).
As for `COc1ccc(-c2cn(-c3ccc(I)cc3)c3ncnc(N)c23)cc1`, the growth inhibition was 39% under setting [1], 82% (active) under setting [2] and -11.2% (at 50.0 µM).
For `CN(C)CCn1c2c3ccccc3ccc2c2oc(=O)c3ccccc3c21`, the growth inhibition under setting [1] was -1%, the growth inhibition under setting [2] is 93% (active) and the growth inhibition (at 50.0 µM) was 89% (active).
